Source: PubChem BioAssay (NCATS)
“And” between values parts separate entries of the source, which are not always exact repeats. Equal values may be shown once. Inconclusive results are not listed. The source made the active and inactive calls. Unless noted, the call rests on the fitted dose curve; in most records, active means well fitted curve in the direction sought with a large enough effect; inconclusive means small, poorly fitted or top-dose-only effect, or another doubt; inactive means no such curve, though single readings can be large; an effect the other way counts as inactive or inconclusive.

How the values were obtained:
[1] = molecular target: Glucocorticoid receptor (Homo sapiens) (UniProt P04150); test: qHTS assay for small molecule agonists of glucocorticoid receptor signaling (AID 588532; active means well fitted curve in the direction sought with a large enough effect in the signal ratio, with a control signal flat; the % refers to the signal ratio;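 further: 100% = dexamethasone at 0.1 µM and 0% = DMSO only wells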); conditions: HeLa MMTV-bla, beta-lactamase ratio, agonist, 18 h; stronger effect = higher value; percent of dexamethasone control, DMSO zero
Outline: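 Quantitative HTS using CellSensor MMTV-bla HeLa cells in charcoal/dextran-treated serum; compounds tested up to 92 uM. After 18 h at 37 C, CCF4 dye reported reporter induction.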

[2] = qHTS assay for small molecule antagonists of peroxisome proliferator-activated receptor delta signaling (AID 588535; active means well fitted inhibition curve with a large enough effect in the signal ratio, with a control signal flat, not every such curve was filed as active; the % refers to the signal ratio;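 on max response: cells co-treated with a PPAR-delta agonist as stimulator during compound exposure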); conditions: HEK293T PPARd-UAS-bla, beta-lactamase FRET ratio, 18 h; 460 nm channel
Outline: (§1)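 HEK293T PPAR-delta-UAS-bla cells, 4000/well, 2% charcoal/dextran FBS; 5 h 37 C; cpd titration; 18 h 37 C; CCF4 2 h RT; FI 460/530 nm; Hill fit → IC50, efficacy.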

[3] = molecular target: Peroxisome proliferator-activated receptor delta (Homo sapiens) (UniProt Q03181); test: as above; conditions: HEK293T PPARd-UAS-bla, beta-lactamase FRET ratio, 18 h; series mostly up to 76.7 µM
Outline: as §1

[4] = molecular target: Peroxisome proliferator-activated receptor gamma (Homo sapiens) (UniProt P37231); test: qHTS assay for small molecule antagonists of peroxisome proliferator-activated receptor gamma signaling (AID 588537; active means well fitted inhibition curve with a large enough effect in the signal ratio, with a control signal flat, not every such curve was filed as active; the % refers to the signal ratio;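 further: reporter cells co-stimulated with 50 nM rosiglitazone agonist during compound treatment; % of control where 0% means no effect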); conditions: HEK293 PPARg-UAS-bla, beta-lactamase ratio, antagonist mode; series mostly up to 76.8 µM
Outline: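 Antagonist mode, beta-lactamase reporter in HEK293; charcoal/dextran FBS 1%; 3000 cells/well, 37 C 6-6.5 h; cpd titration + rosiglitazone 50 nM final, 16 h 37 C; CCF4, 2 h RT; 460/530 nm; Hill fit → IC50, efficacy.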

[5] = molecular target: Vitamin D3 receptor (Homo sapiens) (UniProt P11473); test: qHTS assay for small molecule antagonists of vitamin D receptor signaling (AID 588541; calls by dose curve;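 further: receptor activated by calcitriol during compound treatment; on the % scale 0 is the no-effect control and ±100 the full control effect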); conditions: HEK293T VDR-UAS-bla, beta-lactamase ratio, antagonist mode; series mostly up to 76.7 µM
Outline: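 Antagonist-mode beta-lactamase reporter assay: HEK293T VDR-UAS-bla cells were exposed to titrated compound alongside 1-alpha,25-dihydroxyvitamin D3 at 3 nM final for 16 h. Values were normalized to the 50 nM agonist control and DMSO basal, with IC50 and efficacy from Hill equation fits.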

[6] = molecular target: Vitamin D3 receptor (Homo sapiens) (UniProt P11473); test: qHTS assay for small molecule agonists of vitamin D receptor signaling (AID 588543; calls by dose curve;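 further: 0% = DMSO basal and 100% = reference agonist control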); conditions: HEK293T VDR-UAS-bla, beta-lactamase ratio, 16 h; series mostly up to 76.8 µM
Outline: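 Agonist-mode beta-lactamase reporter: HEK293T VDR-UAS-bla cells in charcoal-stripped 2% FBS, compound series 16 h 37 C, CCF4 2 h RT. EC50 from Hill fit, scaled against DMSO and 50 nM calcitriol control.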

[7] = qHTS assay for small molecule agonists of retinoid X receptor alpha signaling (AID 588544; calls by dose curve;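 on activation: 0% = DMSO basal wells and 100% = reference agonist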); conditions: HEK293T RXRa-UAS-bla, beta-lactamase reporter, 18 h; 530 nm emission
[8] = molecular target: Retinoic acid receptor RXR-alpha (Homo sapiens) (UniProt P19793); test: as above; conditions: HEK293T RXRa-UAS-bla, beta-lactamase reporter, 18 h; series mostly up to 76.7 µM
[9] = molecular target: Thyroid hormone receptor beta (Homo sapiens) (UniProt P10828); test: qHTS assay for small molecule agonists of thyroid hormone receptor beta signaling (AID 588545; calls by dose curve;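 further: 0% = DMSO only and 100% = 10 nM T3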); conditions: TR-UAS-bla GripTite HEK 293, beta-lactamase ratio, agonist mode, 18 h; series mostly up to 76.7 µM
Outline: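 Compounds were tested as agonists in TR-UAS-bla-GripTite HEK 293 cells. After 18 hrs at 37 C, CCF4 substrate was added and fluorescence read after 2 hrs at room temperature.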

[10] = qHTS assay for small molecule antagonists of retinoid X receptor alpha signaling (AID 588546; active means well fitted inhibition curve with a large enough effect in the signal ratio, with a control signal flat, not every such curve was filed as active; the % refers to the signal ratio;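 further: cells stimulated with 9-cis-retinoic acid as agonist; on the % scale 0 is the no-effect control and ±100 the full control effect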); conditions: HEK293T RXRa-UAS-bla, beta-lactamase ratio, antagonist mode; measured here: W530 green channel, cytotoxicity proxy
Outline: (§2)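 Beta-lactamase reporter inhibition, read as CCF4 fluorescence ratio (ex 405, em 460/530 nm) after 2 h at RT. HEK293T UAS-bla cells, 2500/well, were stimulated with 9-cis-RA at 500 or 100 nM final alongside test compound for 18 h at 37 C.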

[11] = molecular target: Retinoic acid receptor RXR-alpha (Homo sapiens) (UniProt P19793); test: as above; conditions: HEK293T RXRa-UAS-bla, beta-lactamase ratio, antagonist mode
Outline: as §2

[12] = qHTS assay for small molecule agonists of the antioxidant response element (ARE) signaling pathway (AID 651741; active means well fitted activation curve with a large enough effect in the signal ratio; the % refers to the signal ratio; further: potency means the concentration at half of the fitted maximal effect; on activation: % of control where 0% means no effect); conditions: HepG2 ARE-bla reporter, beta-lactamase FRET ratio, 16 h; series mostly up to 96 µM
Outline: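 Quantitative HTS in HepG2 cells stably expressing an ARE-beta-lactamase reporter; 16 h compound exposure at 37 C, followed by 2 h room-temperature incubation with LiveBLAzer B/G FRET substrate and fluorescence measurement.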

[13] = qHTS assay for small molecule activators of the p53 signaling pathway (AID 651743; active means well fitted activation curve with a large enough effect in the signal ratio, not every such curve was filed as active; the % refers to the signal ratio; further: potency means the concentration at half of the fitted maximal effect; on activation: % of control where 0% means no effect); conditions: HCT-116 p53RE-bla, beta-lactamase FRET ratio, 16 h; activation: stronger effect = higher value
Outline: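 Read-out is fluorescence intensity from the LiveBLAzer B/G FRET substrate, added for 2 hours at room temperature after HCT-116 p53RE-bla cells had been incubated with compounds for 16 hours at 37 C.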

[14] = qHTS assay for environmental chemicals that activate the Aryl hydrocarbon Receptor (AhR) signaling pathway (AID 651777); conditions: 1A2-DRE human hepatoma cells, luciferase, 24 h; activation: stronger effect = higher value; further: nearly all actives have a fitted effect of over 15% in size; further: potency means the concentration at half of the fitted maximal effect; on activation: % of control where 0% means no effect
Outline: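 Human hepatoma 1A2-DRE cells, stably carrying a dioxin response element and CYP1A2 promoter driving luciferase, were exposed to compounds for 24 hr at 37 C and 5% CO2. Luciferase signal was then read after 30 min One-Glo at room temperature.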

[15] = molecular target: Peroxisome proliferator-activated receptor alpha (Homo sapiens) (UniProt Q07869); test: qHTS assay for small molecule agonists of the peroxisome proliferator-activated receptor alpha (PPARalpha) signaling pathway (AID 651778); conditions: PathHunter PPARalpha complementation, chemiluminescence, 6 h; max response: stronger effect = higher value; further: % of control where 0% means no effect
Outline: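 Chemiluminescence from complemented enzyme reported PPARalpha activation in cells after 6 hr of compound treatment at 37 C. The detection reagent was incubated for 60 min at room temperature, and compounds were scored as agonists.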

[16] = qHTS assay for small molecule agonists of the antioxidant response element (ARE) signaling pathway measured by Nrf2-dependant transcriptional activity (AID 720636; active means well fitted curve in the direction sought with a large enough effect in the repeat runs; an effect the other way counts as inactive or inconclusive; further: % of control where 0% means no effect); conditions: ARE-luc HepG2, Nrf2 luciferase reporter, 16 h; series mostly up to 92.4 µM
Outline: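 ARE-luc HepG2 cells carrying an Nrf2-responsive luciferase reporter were plated in medium with 1% dialyzed FBS, left 6 hr at 37 C to attach, then exposed to compound for 16 hr. Luciferase luminescence was read after ONE-Glo addition.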

[17] = qHTS assay for small molecule agonists of the antioxidant response element (ARE) signaling pathway measured by Nrf2-dependant transcriptional activity - cell viability counter screen (AID 720653; active means well fitted curve in the direction sought with a large enough effect in the repeat runs; an effect the other way counts as inactive or inconclusive; further: on the % scale 0 is the no-effect control and ±100 the full control effect); conditions: ARE-bla HepG2 viability, CellTiter-Glo ATP luminescence, 16 h; max response: stronger effect = lower value
Outline: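 Cytotoxicity counter screen: intracellular ATP quantified by CellTiter-Glo luminescence in the same ARE-bla HepG2 plates, after 16 h compound exposure and a 2 h beta-lactamase substrate step.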

[18] = qHTS assay for cell viability of HEK293 cells (AID 743288); conditions: ATP luminescence (CellTiter-Glo), 18 h; max response: stronger effect = lower value; further: on the % scale 0 is the no-effect control and ±100 the full control effect; nearly all actives have a fitted effect of over 50% in size
Outline: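 Total intracellular ATP, measured with a luciferase-coupled reagent, indicates the number of viable HEK293 cells. Exposure to test chemicals lasts 18 h at 37 C in 1,536-well format at 2,000 cells/well.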

[19] = qHTS assay for cell viability of the p53RE-bla HCT-116 cell line (AID 743292); conditions: p53RE-bla HCT-116 viability, ATP luminescence, 16 h; series mostly up to 95 µM; further: nearly all actives have a fitted effect of over 55% in size; further: potency means the concentration at half of the fitted maximal effect
Outline: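 CellSensor p53RE-bla HCT-116 cells, 4,000/well, preincubated 5 h at 37 C, then exposed to compounds in DMSO for 16 h at 37 C. Viability read as CellTiter-Glo luminescence (intracellular ATP) after 30 min at room temperature.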

[20] = molecular target: Nuclear receptor subfamily 1 group I member 2 (Rattus norvegicus) (UniProt Q9R1A7); test: qHTS assay for small molecule activators of the rat pregnane X receptor (rPXR) signaling pathway (AID 651751; call rule not given here; further: 0% is about no effect); conditions: rPXR reporter cells, luciferase (One-Glo), 24 h
[21] = qHTS assay for small molecule activators of the human pregnane X receptor (PXR) signaling pathway (AID 720659; call rule not given here; further: 0% is about no effect); conditions: DPX-2 HepG2 CYP3A4-luciferase, 24 h; series mostly up to 92.3 µM
[22] = molecular target: Peroxisome proliferator-activated receptor gamma (Homo sapiens) (UniProt P37231); test: qHTS assay for small molecule agonists of peroxisome proliferator-activated receptor gamma signaling (AID 588536; active means well fitted curve in the direction sought with a large enough effect in the signal ratio, with a control signal flat, not every such curve was filed as active; the % refers to the signal ratio;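 further: 0% = DMSO basal wells and 100% = rosiglitazone at 2 µM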); conditions: HEK293 PPARg-UAS-bla, beta-lactamase ratio, 16 h, percent of rosiglitazone response, DMSO as zero; series mostly up to 76.7 µM
Outline: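 Ratiometric blue/green fluorescence (405 nm excitation; 460 and 530 nm emission) from CCF4-loaded HEK293 reporter cells serves as signal. Exposure to test compounds lasts 16 h at 37 C in medium containing 1% charcoal/dextran-treated serum.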

[23] = molecular target: Thyroid hormone receptor beta (Homo sapiens) (UniProt P10828); test: qHTS assay for small molecule antagonists of thyroid hormone receptor beta signaling (AID 588547; active means well fitted inhibition curve with a large enough effect in the signal ratio, with a control signal flat, not every such curve was filed as active; the % refers to the signal ratio;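 further: cells stimulated with 0.4 nM T3 agonist during compound exposure; on the % scale 0 is the no-effect control and ±100 the full control effect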); conditions: TR-UAS-bla HEK293, beta-lactamase ratio, antagonist mode, 18 h
Outline: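 Inhibition of T3-driven (0.4nM final) beta-lactamase reporter activity was measured over 0.59 nM to 92 uM compound after 18 h at 37 C. The cells were GripTite HEK293 TR-UAS-bla in charcoal/dextran-stripped serum, with CCF4 ratio read-out and IC50 from Hill fits.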

[24] = qHTS assay for small molecule activators of the nuclear factor-kappa B (NF-kB) signaling pathway (AID 651749; active means well fitted activation curve with a large enough effect in the signal ratio; the % refers to the signal ratio; further: % of control where 0% means no effect); conditions: NF-kB-bla ME-180 cells, beta-lactamase FRET ratio, 16 h; activation: stronger effect = higher value
Outline: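 Readout: beta-lactamase reporter driven by an NF-kB response element, detected fluorescently as loss of FRET. Cells were the ME-180 line, treated 16 hr at 37C with pin-transferred compound.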

[25] = molecular target: Glucocorticoid receptor (Homo sapiens) (UniProt P04150); test: qHTS assay for small molecule antagonists of glucocorticoid receptor signaling (AID 588533; active means well fitted inhibition curve with a large enough effect in the signal ratio, with a control signal flat, not every such curve was filed as active; the % refers to the signal ratio); conditions: HeLa MMTV-bla, GRE beta-lactamase ratio, antagonist mode, 18 h; series mostly up to 76.8 µM
Outline: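 Antagonist-mode qHTS: compound titrations added to GRE-bla HeLa cells, then dexamethasone 2 nM final; 18 h, 37 C. CCF4 FRET fluorescence normalized to dexamethasone and DMSO; IC50 from Hill fit.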

Chain of Vitamin D3 receptor (Homo sapiens) (P11473 whole entry, looked up): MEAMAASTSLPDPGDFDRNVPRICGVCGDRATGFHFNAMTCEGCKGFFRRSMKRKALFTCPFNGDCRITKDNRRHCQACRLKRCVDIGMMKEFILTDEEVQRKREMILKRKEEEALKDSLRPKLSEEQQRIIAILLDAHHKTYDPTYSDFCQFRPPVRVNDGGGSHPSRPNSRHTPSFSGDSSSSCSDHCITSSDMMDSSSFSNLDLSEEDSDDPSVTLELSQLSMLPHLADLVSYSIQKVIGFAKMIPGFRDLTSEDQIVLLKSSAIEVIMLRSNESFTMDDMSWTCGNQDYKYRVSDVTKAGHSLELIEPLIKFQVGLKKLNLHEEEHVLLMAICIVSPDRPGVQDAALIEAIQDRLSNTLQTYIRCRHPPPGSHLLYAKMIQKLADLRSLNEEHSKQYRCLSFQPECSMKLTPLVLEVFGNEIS
Chain of Thyroid hormone receptor beta (Homo sapiens) (P10828 whole entry, looked up): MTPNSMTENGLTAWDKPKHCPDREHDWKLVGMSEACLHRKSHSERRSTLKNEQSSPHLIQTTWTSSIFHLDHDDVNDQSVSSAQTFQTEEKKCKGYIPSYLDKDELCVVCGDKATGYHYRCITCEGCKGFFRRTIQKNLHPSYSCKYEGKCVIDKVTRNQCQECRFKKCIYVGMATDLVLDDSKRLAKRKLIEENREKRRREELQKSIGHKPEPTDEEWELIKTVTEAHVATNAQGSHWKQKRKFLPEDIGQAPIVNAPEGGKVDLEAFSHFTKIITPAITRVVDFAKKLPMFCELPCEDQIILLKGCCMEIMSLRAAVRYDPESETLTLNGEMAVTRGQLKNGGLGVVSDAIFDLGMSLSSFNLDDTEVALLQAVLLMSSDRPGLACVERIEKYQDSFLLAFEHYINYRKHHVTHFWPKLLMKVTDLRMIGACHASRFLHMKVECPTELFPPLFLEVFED
Chain of Peroxisome proliferator-activated receptor delta (Homo sapiens) (Q03181 whole entry, looked up): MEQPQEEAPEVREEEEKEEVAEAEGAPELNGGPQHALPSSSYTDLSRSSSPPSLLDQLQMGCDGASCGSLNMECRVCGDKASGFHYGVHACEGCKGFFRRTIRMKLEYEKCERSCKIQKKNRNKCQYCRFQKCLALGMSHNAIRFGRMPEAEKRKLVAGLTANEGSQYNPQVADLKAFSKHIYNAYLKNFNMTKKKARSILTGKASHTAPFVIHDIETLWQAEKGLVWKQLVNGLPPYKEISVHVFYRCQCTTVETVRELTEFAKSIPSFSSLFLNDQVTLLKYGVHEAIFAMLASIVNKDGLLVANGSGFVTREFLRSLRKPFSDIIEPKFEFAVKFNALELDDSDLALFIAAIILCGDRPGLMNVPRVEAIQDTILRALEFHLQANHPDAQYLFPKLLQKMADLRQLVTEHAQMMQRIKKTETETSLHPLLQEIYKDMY
Chain of Nuclear receptor subfamily 1 group I member 2 (Rattus norvegicus) (Q9R1A7 whole entry, looked up): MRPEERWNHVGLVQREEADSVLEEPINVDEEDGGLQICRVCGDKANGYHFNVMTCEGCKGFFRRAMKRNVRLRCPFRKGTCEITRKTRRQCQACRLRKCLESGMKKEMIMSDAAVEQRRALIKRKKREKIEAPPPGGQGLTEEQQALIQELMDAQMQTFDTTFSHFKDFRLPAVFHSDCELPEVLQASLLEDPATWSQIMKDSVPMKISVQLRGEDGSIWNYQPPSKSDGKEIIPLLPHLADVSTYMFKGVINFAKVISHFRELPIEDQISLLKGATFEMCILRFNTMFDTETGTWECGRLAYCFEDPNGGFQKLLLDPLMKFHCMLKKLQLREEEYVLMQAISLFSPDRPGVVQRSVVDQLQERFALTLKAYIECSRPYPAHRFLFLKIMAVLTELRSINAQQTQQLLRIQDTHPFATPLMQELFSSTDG
Chain of Peroxisome proliferator-activated receptor alpha (Homo sapiens) (Q07869 whole entry, looked up): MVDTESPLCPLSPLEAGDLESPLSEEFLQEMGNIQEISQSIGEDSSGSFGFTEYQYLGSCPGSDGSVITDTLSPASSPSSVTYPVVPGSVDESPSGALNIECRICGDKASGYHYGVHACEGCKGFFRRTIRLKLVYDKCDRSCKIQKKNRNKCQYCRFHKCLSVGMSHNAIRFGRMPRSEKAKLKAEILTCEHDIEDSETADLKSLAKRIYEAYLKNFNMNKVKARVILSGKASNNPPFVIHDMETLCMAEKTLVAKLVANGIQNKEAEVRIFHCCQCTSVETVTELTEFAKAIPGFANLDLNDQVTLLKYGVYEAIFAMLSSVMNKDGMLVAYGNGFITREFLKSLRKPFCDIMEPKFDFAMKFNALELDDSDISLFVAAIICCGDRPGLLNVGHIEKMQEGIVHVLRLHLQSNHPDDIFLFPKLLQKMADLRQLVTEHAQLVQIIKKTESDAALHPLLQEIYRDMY
Chain of Retinoic acid receptor RXR-alpha (Homo sapiens) (P19793 whole entry, looked up): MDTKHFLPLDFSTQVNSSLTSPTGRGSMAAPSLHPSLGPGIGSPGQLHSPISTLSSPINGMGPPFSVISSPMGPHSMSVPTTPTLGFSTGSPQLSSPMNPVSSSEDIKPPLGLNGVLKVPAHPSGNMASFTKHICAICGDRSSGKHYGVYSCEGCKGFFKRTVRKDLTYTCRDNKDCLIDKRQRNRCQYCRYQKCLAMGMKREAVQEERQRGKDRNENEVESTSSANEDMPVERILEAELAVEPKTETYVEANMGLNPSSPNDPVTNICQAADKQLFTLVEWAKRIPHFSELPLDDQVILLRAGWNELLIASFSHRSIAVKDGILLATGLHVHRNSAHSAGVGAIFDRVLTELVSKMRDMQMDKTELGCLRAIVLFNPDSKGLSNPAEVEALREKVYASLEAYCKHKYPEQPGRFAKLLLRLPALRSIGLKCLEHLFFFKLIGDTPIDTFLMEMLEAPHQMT
Chain of Peroxisome proliferator-activated receptor gamma (Homo sapiens) (P37231 whole entry, looked up): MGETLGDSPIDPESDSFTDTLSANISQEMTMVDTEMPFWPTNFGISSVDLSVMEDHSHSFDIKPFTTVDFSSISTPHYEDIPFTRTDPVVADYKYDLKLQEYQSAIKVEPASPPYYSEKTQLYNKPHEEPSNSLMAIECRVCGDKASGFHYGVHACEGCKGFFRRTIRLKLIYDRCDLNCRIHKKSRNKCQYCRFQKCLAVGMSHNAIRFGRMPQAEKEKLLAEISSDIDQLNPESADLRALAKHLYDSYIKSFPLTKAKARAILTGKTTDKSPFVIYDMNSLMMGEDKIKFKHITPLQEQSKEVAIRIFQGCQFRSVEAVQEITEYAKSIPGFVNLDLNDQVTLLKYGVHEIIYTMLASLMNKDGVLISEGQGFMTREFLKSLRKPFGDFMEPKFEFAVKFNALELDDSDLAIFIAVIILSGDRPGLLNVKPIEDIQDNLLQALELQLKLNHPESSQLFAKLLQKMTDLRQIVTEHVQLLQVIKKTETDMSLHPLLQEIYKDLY
Chain of Glucocorticoid receptor (Homo sapiens) (P04150 whole entry, looked up): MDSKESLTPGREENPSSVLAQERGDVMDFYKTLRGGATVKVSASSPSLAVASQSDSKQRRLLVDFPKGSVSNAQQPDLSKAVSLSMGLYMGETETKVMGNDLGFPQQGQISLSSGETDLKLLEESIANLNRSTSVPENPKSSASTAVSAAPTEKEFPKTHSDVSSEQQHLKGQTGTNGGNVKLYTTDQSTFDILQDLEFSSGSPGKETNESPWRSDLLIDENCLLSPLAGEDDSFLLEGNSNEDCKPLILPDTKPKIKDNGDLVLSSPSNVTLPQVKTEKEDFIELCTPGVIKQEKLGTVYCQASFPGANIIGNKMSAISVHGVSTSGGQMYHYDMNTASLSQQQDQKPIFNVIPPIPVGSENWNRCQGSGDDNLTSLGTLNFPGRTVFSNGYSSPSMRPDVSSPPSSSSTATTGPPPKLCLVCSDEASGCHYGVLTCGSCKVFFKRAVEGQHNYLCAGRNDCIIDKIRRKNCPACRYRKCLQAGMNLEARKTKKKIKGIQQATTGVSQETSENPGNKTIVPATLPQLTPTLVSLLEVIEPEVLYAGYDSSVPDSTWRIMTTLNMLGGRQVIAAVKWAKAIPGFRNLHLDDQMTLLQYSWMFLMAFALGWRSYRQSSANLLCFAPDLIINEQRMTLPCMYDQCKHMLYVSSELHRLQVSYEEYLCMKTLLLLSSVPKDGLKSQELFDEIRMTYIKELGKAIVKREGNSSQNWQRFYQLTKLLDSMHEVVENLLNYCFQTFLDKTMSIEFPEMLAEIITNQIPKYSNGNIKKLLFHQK

O=C=NC1CCC(CC2CCC(N=C=O)CC2)CC1 (configuration not stated)
activation [1]: -3.36% (inactive) | max response [2]: 20.7% | Potency [3]: inactive | Potency [4]: inactive | Potency [5]: inactive | outcome [6]: inactive | max response [7]: -11% | Potency [8]: inactive | Potency [9]: inactive | max response [10]: -7.15% | max response [11]: -13.6% (inactive) | Potency [12]: inactive | activation [13]: -0.886% (inactive) | activation [14]: 0.629% (inactive) | max response [15]: -2.73% (inactive) | Potency [16]: inactive | max response [17]: -1.04% (inactive) | max response [18]: -9.19% (inactive) | Potency [19]: inactive | max response [20]: -1.91% (inactive) | outcome [21]: inactive

OCCOCCOCCOCCOCCO
max response [2]: -16.8% | Potency [3]: inactive | outcome [22]: inactive | Potency [4]: inactive | Potency [5]: inactive | outcome [6]: inactive | max response [7]: 5.49% | Potency [8]: inactive | max response [10]: -8.78% | max response [11]: 0.858% (inactive) | activity change % (negative = inhibition) [23]: -16.4% (inactive) | Potency [12]: inactive | activation [13]: 2.86% (inactive) | max response [15]: -1.15% (inactive) | max response [17]: -9.49% (inactive) | max response [18]: -4.24% (inactive) | Potency [19]: inactive

CCNc1nc(N)nc(Cl)n1
max response [2]: 34.2% | Potency [3]: inactive | Potency [5]: inactive | outcome [6]: inactive | max response [7]: -5.45% and -6.57% | Potency [8]: inactive | max response [10]: -17.5% and -16.5% | max response [11]: 7.29% (inactive) and -4.52% (inactive) | activity change % (negative = inhibition) [23]: -8.97% (inactive) | Potency [12]: inactive | activation [13]: -2.48% (inactive) and -1.49% (inactive) | activation [24]: -0.704% (inactive) and -0.787% (inactive) | max response [15]: -2.09% (inactive) and -1.78% (inactive) | Potency [16]: inactive | max response [17]: -7.89% (inactive) and -3.73% (inactive) | max response [18]: -4.19% (inactive) and 3.18% (inactive) | Potency [19]: inactive | max response [20]: -3.95% (inactive) and -0.52% (inactive)

O=C(Nc1ccccc1)c1cc(Cl)ccc1O
Potency [5]: inactive | outcome [6]: inactive | Potency [9]: inactive | Potency [12]: 5.45 µM (active) | Potency [13]: 10 µM (active) | activation [24]: 4.05% (inactive) | Potency [14]: 15.8 µM (active) | max response [15]: 0.537% (inactive) | Potency [19]: 35.5 µM (active) | outcome [21]: inactive

S=C(S)NCCNC(=S)S
Potency [25]: inactive | outcome [22]: inactive | Potency [4]: inactive | outcome [6]: inactive | Potency [9]: inactive | activity change % (negative = inhibition) [23]: -7.47% (inactive) | activation [14]: 0.998% (inactive) | max response [15]: 0.0068% (inactive) | max response [17]: -0.0675% (inactive) | max response [18]: -6.97% (inactive) | Potency [19]: inactive | max response [20]: -0.407% (inactive)

CCN(Cc1c(F)cccc1Cl)c1c([N+](=O)[O-])cc(C(F)(F)F)cc1[N+](=O)[O-]
max response [2]: -79% | Potency [3]: inactive | outcome [22]: inactive | Potency [4]: inactive | Potency [5]: inactive | outcome [6]: inactive | activity change % (negative = inhibition) [23]: -17.5% (inactive) | activation [13]: 1.01% (inactive) | activation [24]: -3.71% (inactive) | activation [14]: 0.127% (inactive) | max response [15]: -0.89% (inactive) | Potency [16]: inactive | max response [17]: -3.47% (inactive) | Potency [19]: inactive
